Measurements reported in PubChem BioAssay (NCI).
This is part of a sample that, as a whole, favours compounds with a hit. Of some 83,000 tested, about 20% had one in any assay.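 Treatment: one concentration, 48 hours, 96-well format. Scoring: percent growth, with anything below 10 considered active.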 Unmarked numbers belong to inactive results. Activity calls are given as the source filed them.

How the values were obtained:
Assay in all cases: NCI-60 one-dose screen, 48 h (100 = growth as untreated, 0 = no growth, -100 = all killed)
Settings in all cases: 10 µM unless noted
NCI-H23 lung = test system: NCI-H23 lung
NCI-H226 lung = test system: NCI-H226 lung
NCI-H322M lung = test system: NCI-H322M lung
HOP-62 NSCLC = test system: HOP-62 NSCLC
NCI-H460 lung = test system: NCI-H460 lung
HOP-92 NSCLC = test system: HOP-92 NSCLC
NCI-H522 lung = test system: NCI-H522 lung
A549/ATCC NSCLC = test system: A549/ATCC NSCLC
786-0 renal = test system: 786-0 renal
COLO 205 colon = test system: COLO 205 colon
DU-145 prostate = test system: DU-145 prostate
K-562 leukemia = test system: K-562 leukemia
MALME-3M melanoma = test system: MALME-3M melanoma
MDA-MB-231 breast = test system: MDA-MB-231 breast
RXF 393 renal = test system: RXF 393 renal
SF-268 CNS = test system: SF-268 CNS
SF-295 CNS = test system: SF-295 CNS
SF-539 CNS = test system: SF-539 CNS
UACC-257 melanoma = test system: UACC-257 melanoma
M14 melanoma = test system: M14 melanoma

Structure (SMILES)	growth (NCI-H23 lung)	growth (NCI-H226 lung)	growth (NCI-H322M lung)	growth (HOP-62 NSCLC)	growth (NCI-H460 lung)	growth (HOP-92 NSCLC)	growth (NCI-H522 lung)	growth (A549/ATCC NSCLC)	growth (786-0 renal)	growth (COLO 205 colon)	growth (DU-145 prostate)	growth (K-562 leukemia)	growth (MALME-3M melanoma)	growth (MDA-MB-231 breast)	growth (RXF 393 renal)	growth (SF-268 CNS)	growth (SF-295 CNS)	growth (SF-539 CNS)	growth (UACC-257 melanoma)	growth (M14 melanoma)
COc1ccc(C(=O)NC(=O)Nc2cc3c(cc2F)/C(=C/c2[nH]c(C)c(CCC(=O)O)c2C)C(=O)N3)c(F)c1	41.3%	53.3%	63.9%	25.8%	28.6%	-0.4% (active)	48.6%	13.5%	39%	67.4%	45.9%	45.8%	49.9%	61.5%	33.5%	32.3%	21.3%	15.4%	20.1%	44.2%
CO[C@H]1NC(=O)N(S(=O)(=O)c2ccc(Cl)cc2)[C@@H]1OC	107%	131%	111%	93.1%	110%	114%	105%	98.2%	103%	108%	115%	93.2%	101%	108%	119%	102%	92.1%	98.7%	106%	115%
O=S(=O)(NCCCNc1nccc(-n2ccc3cccnc32)n1)c1ccc(Br)cc1	108%	96.5%	103%	109%	105%	109%	92.6%	107%	104%	114%	104%	101%	118%	104%	107%	94.9%	104%	103%	118%	110%
Cn1ccc(Nc2nccc(Oc3ccc(C(=O)Nc4cccc(F)c4)c(Cl)c3)n2)c1	67.3%	68%	48.4%	100%	106%	76.4%	43.1%	97.2%	79.8%	105%	47.9%	70.6%	94.6%	99%	105%	79.4%	61.8%	84.9%	79.5%	96.9%
COc1ccc2c(c1)[nH]c(=O)c1c3cc(C)c(C)cc3cn21	51.4%	37%	-25.1% (active)	-27.8% (active)	-16.4% (active)	-41.7% (active)	-55.8% (active)	-4.9% (active)	30.9%	-48% (active)	-68% (active)	35.9%	15.6%	-35.7% (active)	-48.6% (active)	-3.98% (active)	-51.7% (active)	8.86% (active)	66.8%	-33.5% (active)
COc1ccc(Nc2[nH]n3c(=O)cc(C)nc3c2C(N)=O)c(OC)c1	100%	97.4%	96%	85.9%	105%	73.1%	84.9%	89.5%	99.1%	102%	112%	101%	126%	84.9%	98.1%	97.8%	102%	91.2%	85.1%	106%
NC1=C(/C(N)=N/O)C(c2ccccc2)c2ccc3ccccc3c2O1 (stereo not given)	28.7%	1.84% (active)	40%	26.2%	1.37% (active)	29.8%	5.81% (active)	21.2%	29%	-5.32% (active)	9% (active)	13.2%	46.4%	8.69% (active)	-14.1% (active)	33%	-0.153% (active)	-32.4% (active)	46.7%	11.7%
CN(C[C@H]1Cc2c(cccc2N2CCN(c3ncccn3)CC2)CN1)[C@H]1CCCc2cccnc21	45.5%	39.4%	50.3%	17.2%	20.7%	27.4%	52.6%	25.7%	39.5%	10.2%	55%	8.04% (active)	82.7%	52.9%	57.6%	60%	44.4%	55.5%	55.1%	53.7%
C=C1CCC2C3(C)COC(c4c(OC)cccc4OC)OC3CCC2(C)C1C/C=C1/C(=O)OCC1O (stereo not given)	80%	80.2%	70.3%	104%	89%	46.7%	24.6%	47.9%	90.3%	-15.2% (active)	21%	37.9%	109%	86.7%	-28.7% (active)	67%	85.1%	66.7%	59.6%	39.9%
COc1ccc(-c2nc(N3CCCC3=O)sc2Br)cc1OC	95.7%	93.8%	96.6%	103%	108%	113%	89.1%	96.8%	97.5%	112%	114%	94%	111%	93.7%	89.9%	104%	93.5%	96.9%	98.5%	116%
c1ccc(Nc2nc(Nc3ccccc3)nc(Nc3ccccc3)n2)cc1	86.5%	89%	57.3%	90.6%	78%	60.9%	84.5%	79.9%	100%	76.1%	93.6%	92.7%	88.7%	79.2%	84.3%	106%	69%	90.7%	82.9%	89%
Cc1ccc(/C=C2\CN(C(=O)CCN3CCC(=NO)CC3)C/C(=C\c3ccc(C)cc3)C2=O)cc1	7.62% (active)	81%	16.8%	46.9%	-42.5% (active)	72.2%	-28.6% (active)	50.8%	-15.5% (active)	-35.4% (active)	21.6%	4.38% (active)	-27.6% (active)	-13.8% (active)	-77.7% (active)	12.9%	-1.83% (active)	-18% (active)	44.9%	5.63% (active)
Nc1nc(Nc2cc(Cl)cc(Cl)c2)nn1S(=O)(=O)c1ccc2ccccc2c1	66.5%	66.7%	76.4%	66%	27.8%	-10.4% (active)	69%	42.7%	25.5%	66.5%	47.7%	41.5%	63%	35.3%	30.6%	52.4%	93.6%	83.5%	83.3%	78.4%
O=C(Nc1ccncc1)C(=O)c1cn(S(=O)(=O)c2ccc(Cl)cc2)c2ccccc12	30.7%	78.3%	80.6%	31.4%	71.9%	32.8%	-2.79% (active)	73.9%	34.9%	106%	27.7%	22.2%	31.7%	45.7%	25%	41.8%	13.1%	9.27% (active)	75.9%	17.7%
